Experimental data from the supplement of paper PMC3334620.
The full ranking holds about 33,000 sequences; the median of “E-score (-0.5 to 0.5)” is about -0.013, and the highest 2% start at about 0.3. The entries come from a sample that favours the highest values as a whole.

Target: T1, Msn1 (UniProt P22148)
T1 sequence: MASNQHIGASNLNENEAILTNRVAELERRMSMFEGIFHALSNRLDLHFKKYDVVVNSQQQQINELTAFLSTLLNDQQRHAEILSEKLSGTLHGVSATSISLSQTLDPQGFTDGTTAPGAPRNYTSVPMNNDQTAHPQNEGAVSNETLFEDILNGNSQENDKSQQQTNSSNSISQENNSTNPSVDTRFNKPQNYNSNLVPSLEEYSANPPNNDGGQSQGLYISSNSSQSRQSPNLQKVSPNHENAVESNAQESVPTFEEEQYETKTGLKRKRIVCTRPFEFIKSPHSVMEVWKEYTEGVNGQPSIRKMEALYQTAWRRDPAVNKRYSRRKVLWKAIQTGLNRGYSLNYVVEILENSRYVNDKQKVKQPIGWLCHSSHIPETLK
Experiment: PBM E-score (8-mer binding enrichment) (E-score (-0.5 to 0.5)); higher = stronger / more preferred TF binding
Conditions: protein concentration: 200 nM; construct: GST-full length
Method in brief: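 Detection of bound protein used fluorescent anti-GST, with scans normalised by masliner. The proteins were GST-tagged yeast transcription factors applied at about 100-200 nM to universal all-10-mer Agilent arrays made double-stranded by primer extension. Each ungapped eight-base word, pooled with its reverse complement, was scored with an E-score from the Universal PBM Analysis Suite.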

Sequence	PBM E-score
CGCGACAG	-0.00106
CGGTATCC	-0.224
TGAATGAA	0.0496
CAGGTGGA	-0.193
ATTTATAA	0.322
AAGCGCTT	0.312
AATATTGT	0.35
ATATGACC	-0.0751
AGGAAACT	0.025
ATCTTGCG	-0.0566
AGGGACAA	0.487
AATGACAA	0.29
CTTGGGTC	-0.123
ACCCCACA	-0.0822
GTCCGACA	0.322
CGAGGACG	0.0859
CGTGCAGC	-0.0365
GTCTCAAC	0.136
TAAGGATA	0.13
TGGGGAAA	-0.0201
ACTTTGTC	0.41
ATGTCTTG	0.35
GTGGAAAC	0.164
GCATGACA	0.199
GACACATA	0.361

Sequence	PBM E-score
ACTTGGCT	-0.176
ACGTCGCG	0.138
ACAATGTG	0.0288
AGTACATG	0.266
CAACAAAC	-0.0143
CCTGTCCG	0.117
ATATGTCA	0.401
GACCATGC	0.0413
CGGGACTC	0.0112
AGCGACAA	0.301
GAGACATA	0.448
ACATAAAA	0.178
AGCTCTTA	-0.0201
GTACGAAA	0.249
CAACGACG	-0.0172
CACAGGAA	0.0261
CCTAGCCA	-0.0603
CACCCCGC	-0.0608
CAGGTAGA	-0.142
CGTCCCTA	-0.0646
AACAAATC	0.0327
ATAACGAT	-0.192
AATTTGTA	0.28
CCGTTGCA	0.0113
ATAATGTA	0.139

Sequence	PBM E-score
ATGACACC	0.0663
CGTGACAG	0.0649
AGTCCTAA	0.297
AGACAAGC	0.307
CGGTCCTA	-0.185
GGTCCTAA	0.18
GGCCAAAA	0.00072
CGCCAAGA	-0.142
AATGACAT	0.42
AGGCACCC	-0.241
CTAAGCCC	-0.154
GACATGTC	0.455
TATGACAA	0.408
ACAAGTCG	0.0205
ACAAACGC	0.172
ACTGGACC	-0.137
CACTGCCG	0.0826
ACAAATGC	0.304
CGGGACGA	0.115
ATATATTG	-0.172
ACAACGGA	0.304
AACGACAA	0.262
ATAAGTCC	0.422
CCCTCGAA	-0.0781
AAGCGAGC	-0.0286

Sequence	PBM E-score
GTCCTAAC	0.36
TAGACATA	0.41
AAGGACGC	0.167
CAATGCAG	-0.0326
CATTGGGG	-0.125
GACATAGA	0.36
ACAATGTA	0.156
CTGTCCGC	0.114
GGTTAGAC	0.076
ACATGTCT	0.436
ACACATGT	0.238
CTGGCGTA	-0.252
TATACAAA	0.183
ATAGACGA	0.0929
AGTCACAA	0.114
ACGTGACA	0.27
CGCTATAC	-0.194
ATCAGACC	-0.192
AATTGTAG	0.167
GCGTGTCA	0.136
ATGAGACC	-0.0403
ACATATCG	0.231
AGGGGACC	-0.207
CTTATGTA	0.124
ATATCACG	-0.0452

Sequence	PBM E-score
TAGGACTA	0.257
AAGGTCCG	-0.0417
CCATAGAG	0.0389
ATGTCCGA	0.475
CGTCCCAA	0.218
CCGGGACC	-0.159
GCGTCCTA	0.168
CCAATGTA	0.0173
CGACAAAC	0.36
CTTGTCTC	0.319
CCAAATGC	-0.0167
CAGGGACA	0.47
AAGTGTCC	0.366
GGACATTA	0.489
GACAAATA	0.483
ACGGACCT	0.0608
GAAAAGTC	0.326
ACTTACTG	-0.113
GCCCGTTA	-0.266
TAGGGGCA	-0.254
AAGTCTTG	0.0419
CAATTTCC	0.0903
GAAGACAA	0.36
AAAAGTAT	0.17
AATATGCC	-0.141

Sequence	PBM E-score
TAAGAGTA	0.0785
AAGGACAG	0.296
GGCGGACA	0.273
CCGAACAG	0.0877
AACCTTCT	-0.205
AAGTATGC	-0.0157
AACACATG	0.07
GTGTACCA	0.189
ACTTGTCT	0.407
CAGATAAG	0.102
CGACACAC	0.0525
ATAAAGTA	0.243
CTGCGATA	0.0274
GATGGCGC	-0.252
AATTCAGG	0.109
ACCCTTAT	-0.0336
GCAAGAAA	0.0128
ACGACACA	0.172
AACTTTGA	0.12
CTGTGTCC	0.439
GCACAATA	-0.126
GACAAACC	0.445
GGGACCCA	-0.139
AACTTGTG	0.132
CACAAGTC	0.0697

Sequence	PBM E-score
GGTCCAAA	-0.0431
CCGACAAC	0.167
AAATCTGT	0.138
AGGACACG	0.467
GCCCGTCA	-0.234
TCATATGA	0.297
ATGTGTCA	0.217
CGCGTGTA	0.114
CGGGGGCA	-0.318
AGTGGACA	0.389
GTCGACAC	0.141
CGGTACAC	0.123
CTTAGACA	0.232
GATGTCCC	0.462
ATTCAGGC	0.0647
AGTAGGGG	-0.202
GCAAATAA	0.0601
AGCAAAGC	-0.143
GTGTACAA	0.32
CAGACATA	0.366
GCCTACCA	-0.174
TATGGGGA	0.123
GAGACAAC	0.203
GGTACAAA	0.456
TATGTCGA	0.289

Sequence	PBM E-score
ACTGGACT	0.105
ATCGACCC	-0.11
GCTCTGCC	-0.281
CTAACTTA	0.227
AACTAATA	0.326
CGTAAGTA	0.0282
CGGGCAAG	0.0918
TTATTAAA	0.29
AATTTGTC	0.488
ATACAAAG	0.254
GTCCGGAA	0.368
CTTTGTTC	0.0603
CAATGTCG	0.323
AGTTGTGA	0.137
ATATGTAC	0.371
CGGACATC	0.387
GACATTAA	0.431
CATGTCCA	0.463
TACAAAGA	0.208
GTGCGGGA	-0.0606
ACATGGAC	0.326
TAGCAAAA	0.124
ATTTAATG	0.202
AAACGTCC	0.317
ATTTTGTG	0.144

Sequence	PBM E-score
ATAAAATG	0.341
ACACATAA	0.217
AATAATAG	-0.0638
AGTGTCGG	0.202
CTCGTCCC	0.228
GGCAAACC	-0.244
AGGACTAC	-0.122
ACAAATAT	0.404
CACAATAC	-0.0413
GAGGACCC	-0.218
CGACAACC	0.0461
AAGCAAGG	-0.0227
AATTGTAT	0.155
CTATGAGA	-0.0425
CAATGTCC	0.47
AAAGACAC	0.213
TGTGACAA	0.377
ATAGAGCG	-0.0637
TAGGAATA	0.0598
CACAAGGA	0.0619
CACGGACC	0.0127
ACACGACA	0.225
AATCTTCA	0.211
CATGACAA	0.383
AGCATGTA	0.0635

Sequence	PBM E-score
AATAGGAA	0.102
CGGACCAG	-0.125
AAGTACCA	0.107
ATTATAAG	0.103
GCGTCTGA	-0.101
CTGTCACA	0.0788
GACAAAAA	0.466
ATGTGACG	-0.223
GGGGCTGA	-0.148
AGACACAG	0.131
ATCCCGGG	0.0417
TAGAGACA	0.377
CCGAACCC	-0.146
ACAGTCAG	0.0633
GAGACATC	0.265
GCGGTAGC	0.041
GCCTACAA	-0.0308
CTACATAA	-0.237
GCCCATGA	-0.081
AGAGCTCT	-0.265
CGAGTTGA	0.0114
ACACATTC	0.11
ACGCTGGG	-0.406
GGAGCGAA	0.0407
CGACCCCA	-0.177

Sequence	PBM E-score
GCCCGCAA	-0.0655
ACATGTTA	0.199
GAACATCC	0.162
AGGTCCAG	0.0683
CCCTGCTC	-0.172
CCTGATAC	0.12
CAGAATGA	0.0577
ATCGAAAT	-0.151
GACAATTA	0.426
TCACTTCA	-0.0878
TAGACTAA	-0.0893
ACGGTCGG	-0.0232
ACAAATGG	0.345
GTAGACGA	0.115
AGCTCTAC	-0.104
CTCTTGCC	-0.0644
CGTACATA	0.296
AGGTCCGA	0.132
ACCGTCGT	0.142
CTTATGAC	0.233
ATTAGCTA	-0.086
ATCTATCC	-0.0249
GTGACAAA	0.423
GTAAGACA	0.305
ATGACATG	0.361

Sequence	PBM E-score
TGAGAGAA	0.00621
ATATGTTG	0.0727
AATTAGTA	0.211
ATAAGTCG	0.0746
CAAAGACA	0.361
AGGGACAC	0.45
AAATATGA	0.154
GAGAGACA	0.246
AACCACGT	-0.0931
ATGTCGCG	0.387
GGTCACAA	-0.0198
CGTAAGGA	-0.0491
CCTTTTAC	0.0837
ATGAGACA	0.358
CCATTGTA	0.193
CCACAAAA	0.0569
CAAAATGG	0.133
CGTAGACC	-0.151
CCTTAATC	-0.105
ATGCGTTA	-0.0377
ATTAGCAA	0.22
AATTTAAT	0.298
ATAGTGGA	0.0789
TAGACAAA	0.446
AGCACATC	-0.0251

Sequence	PBM E-score
CTCCTTTC	-0.214
AGTTAGAC	0.124
ACTCTCCA	-0.0814
CTCCGGAC	0.224
AATGGACT	0.19
CCACTTAC	-0.133
ATGGACGC	0.122
TTAGAAAA	0.109
GTTGGATA	0.0207
CGTCTTAA	0.0585
AGAGTAAA	-0.0814
GAGTCCTA	0.0172
GTGTCTTA	0.04
ATTGGACG	0.211
GATCAGAC	-0.195
CCTATCTA	-0.0647
GCGGATCA	-0.116
TCTGGAAA	-0.0457
ATCACAAT	-0.035
AGGATGTA	-0.0489
AACAAGCC	0.0265
ATTGTCTC	0.378
AGTTGTCG	0.168
ATGACAGG	0.105
AAAGACCT	0.0725

Sequence	PBM E-score
ATTCGAAA	0.0661
GGGGGACA	0.287
CCATTTAC	0.0112
AACTTGTC	0.391
ACAAGGAG	0.0113
CTGTCCTC	0.197
GACATTCC	0.456
ACTCCCTC	-0.312
AACAAAAA	0.15
ACCTAAGG	-0.14
CAAGAAAG	0.0067
CATTATGC	-0.00798
CACATGTC	0.431
AACATTTA	0.252
AATGCCCC	-0.197
TATAGATA	0.0139
GATCGGCC	-0.0564
GTTGAGGA	-0.00729
CGCGGTGC	-0.123
CATTTGCC	-0.00883
TGCGACAA	0.338
GTCCGGAC	0.406
GTTAGAAA	-0.0269
AGGTAATC	-0.139
ACCCGTCC	-0.0862
